This is part of a sample that, as a whole, favours compounds with a hit. Of some 83,000 tested, about 20% had one in any assay.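 Single-dose data. Exposure time 48 hours. Values below 10 considered active.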 Values without a mark were called inactive. Calls of active or inactive are those of the source.
Legend:
Assay in all cases: NCI-60 one-dose screen, 48 h (100 = growth as untreated, 0 = no growth, -100 = all killed)
Conditions in all cases: 10 µM unless noted
[1] = tested on: NCI-H23 lung
[2] = tested on: NCI-H226 lung
[3] = tested on: NCI-H322M lung
[4] = tested on: HOP-62 NSCLC
[5] = tested on: NCI-H460 lung
[6] = tested on: HOP-92 NSCLC
[7] = tested on: NCI-H522 lung
[8] = tested on: A549/ATCC NSCLC
[9] = tested on: 786-0 renal
[10] = tested on: COLO 205 colon
[11] = tested on: DU-145 prostate
[12] = tested on: K-562 leukemia
[13] = tested on: MALME-3M melanoma
[14] = tested on: MDA-MB-231 breast
[15] = tested on: RXF 393 renal
[16] = tested on: SF-268 CNS
[17] = tested on: SF-295 CNS
[18] = tested on: SF-539 CNS
[19] = tested on: UACC-257 melanoma
[20] = tested on: M14 melanoma

SMILES | growth [1] [%] | growth [2] | growth [3] [%] | growth [4] [%] | growth [5] | growth [6] | growth [7] [%] | growth [8] [%] | growth [9] | growth [10] | growth [11] [%] | growth [12] | growth [13] | growth [14] | growth [15] | growth [16] | growth [17] [%] | growth [18] | growth [19] | growth [20]
Cc1ccc(C(=O)NN2C(=O)CSC2c2cccc([N+](=O)[O-])c2)cn1 (stereo not given) | 93.2 | 95.6% | 104 | 93 | 108% | 81.3% | 109 | 92.9 | 106% | 105% | 107 | 98.9% | 111% | 96.6% | 82.8% | 104% | 99.4 | 106% | 75.8% | 96.4%
NCCNc1nc2ccccc2c2c(=O)c3cc(F)ccc3sc12 | 84.9 | 96% | 72.6 | 76.5 | 12.2% | 59.1% | 79.4 | 66.1 | 73.5% | -1% (active) | 65.9 | 1.61% (active) | 96.2% | 33.7% | 77.8% | 66.9% | 102 | 82.7% | 103% | 77.4%
CCCSc1nc2ccc(C)cc2cc1/C=[N+](\[O-])c1ccccc1 | 42.1 | 70.8% | 90.9 | 25.5 | 96.7% | 19.2% | 72.8 | 95.4 | 34.6% | 101% | 42 | 40.4% | 46.2% | 51.1% | 69.4% | 45.5% | 98.8 | 1.38% (active) | 63.3% | 6.91% (active)
COc1ccc(C2C(N)=NNC2c2cccc(O)c2)cc1 (stereo not given) | 90.2 | 84% | 90.6 | 90.2 | 115% | 88.3% | 89.2 | 99.8 | 108% | 125% | 125 | 89% | 88.5% | 104% | 97.2% | 99.4% | 92.1 | 95.4% | 107% | 104%
COc1ccc(N)c(N)c1 | 96.4 | 113% | 95.4 | 105 | 105% | 92.5% | 81.4 | 98.1 | 102% | 105% | 111 | 97.8% | 91.7% | 105% | 105% | 117% | 99.1 | 97.4% | 114% | 101%
C/C(=C(/c1ccccc1)c1ccc(N2C(=O)c3cccc4c(N5CCN(C)CC5)ccc(c34)C2=O)cc1)c1ccccc1 | 59.7 | 69.6% | 99.9 | 86.1 | 83.3% | 67.4% | 81.5 | 71.1 | 87.6% | 81.1% | 82.8 | 9.2% (active) | 81.4% | 94.5% | 74.8% | 96.2% | 83.3 | 72.3% | 79.8% | 85.6%
CC1=NN(c2ccc(S(=O)(=O)O)cc2)C(=O)C1N=Nc1ccc(-c2ccc(N=Nc3ccc(OS(=O)(=O)c4ccc(C)cc4)cc3)c(S(=O)(=O)O)c2)cc1 (stereo not given) | 87.4 | 85.7% | 93.4 | 93.7 | 96% | 41.1% | 77.8 | 99 | 90.3% | 102% | 107 | 94.4% | 108% | 97.1% | 61.7% | 100% | 77.5 | 85.1% | 104% | 103%
CNC(C)[C@H]1CCC2C3CCC4C[C@@H](N(C)C(=O)c5ccccc5)CC[C@]4(C)C3CC[C@@]21C (stereo not given in full) | 40.9 | 80.3% | 12.6 | 38.4 | -7.41% (active) | 19.2% | 69.5 | 39.9 | 40.1% | -79.3% (active) | 61.4 | -2.77% (active) | -42.1% (active) | -1.29% (active) | -67% (active) | -9.75% (active) | 24.3 | -61.2% (active) | -12.6% (active) | -36.6% (active)
c1ccc2cc(C[n+]3ccn(CCCCCCn4cc[n+](Cc5ccc6ccccc6c5)c4)c3)ccc2c1 | 30.5 | 69.6% | 76.2 | 55.8 | 24.6% | 59.9% | 33.1 | 38.6 | 83.6% | 27.9% | 65.9 | 28.3% | 11.2% | 84.1% | 87.4% | 55.6% | 48.3 | 56.3% | 61.9% | 69.9%
CCOC(=O)/C(C#N)=C\Nc1ccc2ncnc(Nc3ccc(Cl)cc3Cl)c2c1 | 99.5 | 99.8% | 75.6 | 101 | 84.8% | 56.5% | 95.8 | 72.1 | 82.6% | 108% | 55.9 | 59.7% | 140% | 85.2% | 77% | 73% | 82.2 | 92.7% | 97.2% | 106%
COc1ccc(-c2cc(-c3cc(OC)c(OC)c(OC)c3)nc(N3CCOCC3)c2C#N)cc1 | 23.4 | 83.8% | 93.6 | 88.8 | 73.8% | 58.4% | 59.9 | 60 | 61.3% | 57.7% | 93.5 | 47.5% | 126% | 75.3% | 52.9% | 83.4% | 69.5 | 76.6% | 74.2% | 90.3%
NC1=C(c2nn[nH]n2)C(c2ccccc2Cl)c2ccc3ccccc3c2O1 (stereo not given) | 76.3 | 76.8% | 89.9 | 66.5 | 87.5% | 69.7% | 35.5 | 83.3 | 82.7% | 86.8% | 93.4 | 22.6% | 64% | 63.7% | 79.3% | 73.2% | 88.9 | 79.2% | 84.7% | 61.3%
COc1ccc(-c2cc3c4c(nc5ccccc5c4c2)CC(c2cc(OC)c(OC)c(OC)c2)O3)cc1 (stereo not given) | 54.2 | -12.5% (active) | 54.2 | 34.7 | 12.8% | -7.6% (active) | 55.6 | 64.7 | -56.1% (active) | 67.5% | 35.4 | 40.9% | 20.8% | 19.6% | -0.548% (active) | 44.4% | 42 | -16% (active) | 46.3% | 57.5%
Cc1ccc(C(C)C)cc1C(=O)C[n+]1ccccc1 | 113 | 105% | 96.8 | 91.6 | 109% | 100% | 81.7 | 101 | 96.4% | 112% | 107 | 105% | 95.9% | 112% | 121% | 98.8% | 93.5 | 97.1% | 115% | 95.6%
Cc1ccc(C(CC(=O)O)c2c(C)[nH][nH]c2=O)cc1 (stereo not given) | 95.3 | 102% | 104 | 97.9 | 108% | 118% | 94.5 | 105 | 96% | 113% | 106 | 90.8% | 99.4% | -33.1% (active) | 102% | 94.9% | 102 | 97% | 104% | 96.7%

Source: PubChem BioAssay (NCI)
